# Laboratory results: PubChem BioAssay AID2315 (National Center for Advancing Translational Sciences (NCATS), 2010)
# “And” between values parts separate entries of the source, which are not always exact repeats. Equal entries are not always repeated. The campaign covered roughly 290,000 compounds. About 27,000 (9.3%) were called active. Rule as the data show it: active = inhibition mostly above about 28% (no sharp cut-off); inactive = mostly below about 43%. For the sample, actives were picked, then their nearest neighbours and some compounds at random.
# Experiment: A qHTS for Small Molecule Inhibitors of Shiga Toxin; also: 0% is about no effect
# Details: Vero cells, Shiga toxin protein synthesis inhibition reporter; at 38.7 µM, stronger effect = higher value
row,Compound,inhibition
1,Cc1cccc(NC(=S)Nc2ccc(Br)cc2)c1,36.6% (inactive)
2,COc1ccccc1C(=O)N(Cc1ccc(C)o1)C1CCS(=O)(=O)C1 (stereo not given),-7.17% (inactive)
3,COc1ccc2nc(NC(=O)c3ccc(Br)s3)sc2c1,51.2% (active)
4,C=CCc1ccccc1OCC(O)CN1CCN(CCO)CC1 (stereo not given),-5.91% (inactive)
5,Cc1ccnc(NC(=O)C(C)N2C(=O)c3ccccc3C2=O)c1 (stereo not given),16.9% (inactive)
6,COC(=O)CSc1nc(C)c2ccc(OC)cc2n1,44.6% (active)
7,O=C(Cc1ccc(Br)cc1)N1CCN(c2ccccn2)CC1,45.9% (active)
8,CCNS(=O)(=O)c1ccc(NC(=O)Nc2cccc(OC)c2)cc1,-33.1% (inactive)
9,C/C(=N/OC(=O)c1ccc(Br)cc1)c1ccc(C)cc1,6.54% (inactive)
10,CCOc1ccc(-n2c(N)c(C(=O)NCC3CCCO3)sc2=S)cc1 (stereo not given),-14.3% (inactive)
11,Cn1c(NN)nc2sc3c(c2c1=O)CCC3,12.5% (inactive)
12,Cc1cccc(NC(=O)COc2ccccc2C)n1,99.9% (active)
13,Cc1ccccc1-n1cc(CNC(=O)C2CCC(=O)N(C3CC3)C2)cn1 (stereo not given),21.3% (inactive)
14,O=C(NNS(=O)(=O)c1ccc(F)cc1)c1ccc([N+](=O)[O-])cc1Cl,30.1% (inactive)
15,CN(C(=O)CSc1nc(C2CC2)nc2ccccc12)c1nc(-c2ccccc2)cs1,14.4% (inactive)
16,COc1ccc(C(=O)NC(=S)N2CCCCC2c2cccnc2)cc1OC (stereo not given),-4.75% (inactive)
17,O=c1oc2ccccc2c(CNc2ccccc2)c1[N+](=O)[O-],11.8% (inactive)
18,O=C(NCc1ccccc1Cl)C1CCCN1S(=O)(=O)c1ccc(F)cc1 (stereo not given),-12.5% (inactive)
19,COc1cc([N+](=O)[O-])cc([N+](=O)[O-])c1NC(=O)N1CCOCC1,-11.6% (inactive)
20,Cn1c(=O)[nH]c(=O)c2c1nc(Br)n2CCCCSc1nc2ccccc2o1,39.4% (inactive)
21,O=C(Cc1cccc2ccccc12)NCCC1=CCCCC1,-13.5% (inactive)
22,O=C(NC(=S)Nc1cccc(-c2ccc(CO)o2)c1)c1cccs1,127% (active)
23,Cc1cccc(C(=O)Nc2ccccc2C(=O)NCc2cccnc2)c1,-16.9% (inactive)
24,CCNC(=O)c1sccc1-n1cccc1,-7.99% (inactive)

row,Compound,inhibition
1,COc1ccc(CNC(=O)Cc2ccc(-c3ccccc3)cc2)cc1OC,-1.2% (inactive)
2,O=C(c1ccco1)N1CCN(C(=S)Nc2cc(F)cc(F)c2)CC1,35.8% (inactive)
3,CS(=O)(=O)N(CC(=O)N1CCCCCC1)c1cccc(Cl)c1Cl,-8.4% (inactive)
4,CCc1ccc(CNC(=O)CCc2nc(-c3cccs3)no2)cc1,-8.04% (inactive)
5,O=C(Nc1ccc(F)cc1)c1cc2c(s1)CCCC2,127% (active)
6,CC(C)CNC(=O)COC(=O)/C=C/c1ccco1,-5.59% (inactive)
7,COc1ccc(-c2c(-c3ccc(OC)cc3O)nc(C)nc2C(F)(F)F)cc1,2.92% (inactive)
8,CC(C)/C=N/NC(=O)c1cc(Br)ccc1O,30.6% (inactive)
9,COc1c(O)c2c(=O)cc(OC)c3c4c(OC)cc(=O)c5c(O)c(OC)c6c(c(c1C[C@@](C)(O)[C@H]6C(C)=O)c23)c54,10.8% (inactive)
10,Cc1noc(C)c1CSCC(=O)N(CCC(C)C)c1c(N)n(Cc2ccccc2)c(=O)[nH]c1=O,6.62% (inactive)
11,CCN(CC(=O)NCc1ccco1)S(=O)(=O)c1ccc(F)cc1,-12.2% (inactive)
12,Cc1nc(N)sc1N=Nc1c(C)n(C)n(-c2ccccc2)c1=O,2.84% (inactive)
13,O=S(=O)([N-]c1nc2ccccc2nc1-[n+]1ccc(Cc2ccccc2)cc1)c1ccc(Br)s1,47.8% (active)
14,COc1cc(-c2noc(C3CCCN(S(=O)(=O)c4cccc(Cl)c4)C3)n2)cc(OC)c1OC (stereo not given),-8.14% (inactive)
15,COc1ccc(-n2cnc3cc(C(=O)NC4CCCC4)ccc32)cc1,-10.6% (inactive)
16,O=C(Nc1ccccc1-c1nc2ccccc2[nH]c1=O)c1cccs1,-5.13% (inactive)
17,COC(=O)c1cccc(NS(C)(=O)=O)c1,7.52% (inactive)
18,Cc1cc(-c2n[nH]c(=S)n2/N=C/c2ccco2)n[nH]1,-9.01% (inactive)
19,COc1ccc(/C=C2\SC(=O)N(CCC(=O)NC3CCS(=O)(=O)C3)C2=O)cc1 (stereo not given),65.1% (active)
20,CCN1C(=NCCc2cccnc2)N[C@@H](c2ccccc2)C(C(=O)OC)=C1C,-1.87% (inactive) and -4.64% (inactive)
21,C/C(=C\c1ccccc1)C1NC(=O)c2c(sc3c2CCCC3)N1 (stereo not given),34.2% (inactive)
22,COc1cc(N2CCCC2)c(OC)cc1/C=C(/C#N)c1cccc(Br)c1,-23.2% (inactive)
23,Cc1cc(C)cc(NC(=O)NCc2ccccn2)c1,-1.91% (inactive)
24,CC1CCN(S(=O)(=O)c2nnc(NC(=O)COc3ccccc3F)s2)CC1,2.6% (inactive)

row,Compound,inhibition
1,COc1ccc(CCN(C(=O)COc2ccccc2)c2nc(-c3ccccc3)cs2)cc1OC,-8.73% (inactive)
2,O=C(NCc1nnc(SCC(=O)N2CCCCCC2)o1)c1ccc(F)cc1,-3.11% (inactive)
3,O=C1/C(=C/c2cccs2)CCc2ccccc21,85.4% (active)
4,CCOC(=O)c1cc2cc(C)ccc2[nH]1,168% (active)
5,CCn1c(SCC(=O)Nc2ccc3c(c2)OCCO3)nnc1-c1ccncc1,24.3% (inactive)
6,Cc1cc(C)c(C(=O)CSc2nc(C)cc(=O)[nH]2)c(C)c1,-13.9% (inactive)
7,O=C(Nc1cccc(F)c1)c1coc(=O)c(Br)c1,-10.4% (inactive)
8,CCOC(=O)Cc1csc(SCC(=O)NC(C)C23CC4CC(CC(C4)C2)C3)n1 (stereo not given),3.03% (inactive)
9,Nc1c(C(=O)c2cccs2)sc2nsc(SCCN3CCCCC3)c12,45.8% (active)
10,O=C(c1ccccc1)c1ccc(OC(=O)N2CCCC2)cc1,47.5% (active)
11,CCOc1ccc(NC(=O)Nc2cc(C)ccc2OC)cc1,29.4% (active)
12,COc1ccccc1C(=O)N/C(=C/c1ccc2c(c1)OCO2)C(=O)Nc1cccc(C(=O)O)c1,-9.43% (inactive)
13,COCCNC(=O)COc1ccc(C)c(C)c1,20.4% (inactive)
14,COc1cc(/C=N/NC(=O)c2ccccc2)ccc1OS(=O)(=O)c1ccccc1,31% (active)
15,Cc1cccc(N2C(=O)C3C(c4ccccc4)OC4(C(=O)c5ccccc5C4=O)C3C2=O)c1 (stereo not given),-11.8% (inactive)
16,Cc1ccc(S(=O)(=O)Oc2ccc(/C=N/NC(=O)c3ccncc3)cc2)cc1,9.5% (inactive)
17,Cc1cc(C)c2c3c(sc2n1)C(c1ccccc1)C(C#N)=C(N)O3 (stereo not given),16.2% (inactive)
18,Cc1ccc2c(N)c(C(=O)c3ccccc3)sc2n1,87.1% (active)
19,CC(=O)N1c2ccc(S(=O)(=O)N3CCCC(C(=O)Nc4ccc(C)cc4C)C3)cc2CC1C (stereo not given),-2.6% (inactive)
20,C#CCOc1ccc(/C=C2/C(=O)ON=C2C)cc1OCC,13.8% (inactive)
21,COc1ccc(-c2nn(-c3ccccc3)cc2/C=C2/SC(=S)N(CCCC(=O)O)C2=O)c(C)c1,-11.2% (inactive)
22,CC(=O)OC(C(=O)NCCc1ccccc1)c1cccnc1 (stereo not given),-5.15% (inactive)
23,CCN(CC(=O)NCC(=O)Nc1cccc(C)c1C)Cc1ccccc1,-9.33% (inactive)
24,O=C(Nc1nnc(C2CC2)s1)c1cc(Cl)sc1Cl,48% (active)

row,Compound,inhibition
1,CCOc1cc(/C=C2/C(=N)N3OC(C)=CC3=NC2=O)ccc1OC,-19.9% (inactive)
2,Cc1cccc(N2CCN(C(=O)c3cccc(S(=O)(=O)N4CCc5ccccc5C4)c3)CC2C)c1 (stereo not given),-8.81% (inactive)
3,Cc1ccc(C2CC(c3cccc(NS(C)(=O)=O)c3)=NN2S(C)(=O)=O)cc1 (stereo not given),77.9% (active)
4,O=C(NCCCN1CCCCC1)C1CCCN(c2ncnc3c2nc2n3CCCCC2)C1 (stereo not given),4.24% (inactive)
5,Cc1ccc(Oc2cc(NC(=O)CCCn3nc(C)c([N+](=O)[O-])c3C)cc([N+](=O)[O-])c2)cc1,9.13% (inactive)
6,COC(=O)c1cc(NS(=O)(=O)c2ccc3c(c2)c(=O)n(C)c(=O)n3C)cc(C(=O)OC)c1,-1.69% (inactive)
7,COc1cc(C(=O)OCc2ccc([N+](=O)[O-])cc2)cc(OC)c1OC,-13.3% (inactive)
8,Cc1cc(Cl)c(S(=O)(=O)Nc2ccc3c(c2)OCCO3)cc1OCC(N)=O,99.8% (active)
9,O=C(NNC(=O)c1ccc(Cl)cc1Cl)c1cccs1,74.9% (active)
10,O=C1C2C(c3ccccc3)CC=CC2C(c2ccoc2)N1Cc1ccccc1 (stereo not given),-1.21% (inactive)
11,CC1CC(C)CN(C(=O)CSc2ccsc2[N+](=O)[O-])C1 (stereo not given),63.3% (active)
12,CCc1ccc(/C=N/NC(=O)c2nnn(-c3nonc3N)c2CN2CCc3ccccc32)cc1,-4.83% (inactive)
13,Cn1c(CC(=O)Nc2ccccc2)nnc1SCC(=O)c1ccccc1,0.707% (inactive)
14,COCC(C)NC(=O)c1ccc(Cl)c(Cl)c1 (stereo not given),-2.73% (inactive)
15,CCCCC(CCC(=O)Nc1ccc(C(=O)OCC)cc1)C(=O)O (stereo not given),-3.77% (inactive)
16,S=C(c1ccccc1)N1CCCC1,-8.23% (inactive)
17,COc1ccccc1C(=O)NNC(=O)c1ccc(NC(=O)c2ccccc2)cc1,-13.9% (inactive)
18,CCCN1C2CCCC1CC(NC(=O)c1cccc(OC)c1)C2 (stereo not given),12.9% (inactive)
19,COc1ccc(/C=C2\CCc3ccccc3C2=O)c(OC)c1OC,77.4% (active)
20,CCn1cc(C(=O)N[C@@H](C)C(=O)NCCO)c(=O)c2cc3c(cc21)OCO3,-6.09% (inactive)
21,COc1ccc(C(O)(C2CCCCC2)C(CN2CCCC2)c2ccccc2)cc1 (stereo not given),0.707% (inactive)
22,COc1cc(C(=O)N/C(=C\c2cn(C)c3ccccc23)C(=O)N2CCOCC2)cc(OC)c1OC,-2.55% (inactive)
23,COCCCN1C(=O)C(=O)/C(=C(/O)c2ccc(S(=O)(=O)N3CCOCC3)cc2)C1c1ccc(F)cc1 (stereo not given),-3.02% (inactive)
